Test results: PubChem BioAssay (NCI)
Compounds without any hit were thinned out: in the full panel of roughly 83,000, 20% have a hit.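 Values shown are percent growth following 48 h exposure of cells in 96-well plates to a single concentration of compound; below 10 was considered active.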 The source made the active and inactive calls.

The compounds below were run on SK-MEL-5 melanoma (assay: NCI-60 one-dose screen, 48 h (100 = growth as untreated, 0 = no growth, -100 = all killed)). Conditions: 10 µM unless noted.

Row | Structure (SMILES) | growth
1 | N#Cc1c(NC(=O)c2ccc([N+](=O)[O-])o2)[n+]([O-])c2cc(F)c(F)cc2[n+]1[O-] | 79.6% (inactive)
2 | CC(C)(C)OC(=O)N1C/C(=C\c2cccs2)C(=O)/C(=C/c2cccs2)C1 | 87.9% (inactive)
3 | CC(Cc1nnc(SCC(=O)Nc2ccc(I)cc2)n1N)c1ccccc1 (stereo not given) | 94.3% (inactive)
4 | COC(=O)CC/C(C)=N\Nc1ccc([N+](=O)[O-])cc1 | 73.8% (inactive)
5 | COc1ccccc1OCC(=O)Nc1sc2c(c1C(N)=O)CCC2 | 70% (inactive)
6 | CC(=O)N1Cc2ccccc2C(C)Cc2cc(Cl)ccc21 (stereo not given) | 103% (inactive)
7 | COc1ccc(/C(=N/O)c2cc(OC)c(OC)c(OC)c2)c(OC)c1N | 14.4% (inactive)
8 | CC(C)CCC[C@@H](C)[C@H]1CC[C@H]2[C@@H]3CC[C@H]4C/C(=N/O)CC[C@]4(C)[C@H]3CC[C@]12C | 98.3% (inactive)
9 | C/C(=N\NC(=O)CC#N)c1cc2cc(Cl)ccc2o1 | 84.2% (inactive)
10 | CCC#CC[C@H]1C/C=C2/C(=O)C=C[C@@H]2C/C=C\CCCC(=O)O1 | -85.6% (active)
11 | Cc1cc(C(=O)O)c(N)c(C)n1 | 115% (inactive)
12 | CCCCCCOc1ccc(C2(Cl)c3ccccc3N(C)c3ccccc32)cc1 | 33.2% (inactive)
13 | CC(C)N(Cc1ccc(CN(C(=O)CCl)C(C)C)cc1)C(=O)CCl | 17.9% (inactive)
14 | COc1cc(-n2nc(C(=O)Nc3ccc(C(=O)O)cc3)nc2-c2ccccc2)cc(OC)c1OC | 107% (inactive)
15 | NC(=O)NNC(=O)c1ccccc1 | 104% (inactive)
